Data published in PubChem BioAssay AID813 (Sanford-Burnham Center for Chemical Genomics, 2007).
In all, about 64,000 compounds went through this assay and fewer than 10 were called active.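 How the source made its calls: active means activation factor of at least 2 at 20 µM, relative to controls; inactive means the rest.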 A selection follows.

Each compound was assayed against Alkaline phosphatase, tissue-nonspecific isozyme (Homo sapiens) (UniProt P05186) (assay: human TNAP enzyme activators, primary screen, biochemical, luminescent, intermediate phosphate acceptor level (AID 813)). Details: purified TNAP, CDP-star luminescence, 100 mM DEA, 30 min; at 20 µM; stronger effect = higher value; scale: 0 levamisole-inhibited, 1 vehicle-only enzyme.
Chain of Alkaline phosphatase, tissue-nonspecific isozyme (Homo sapiens) (P05186 whole entry, looked up): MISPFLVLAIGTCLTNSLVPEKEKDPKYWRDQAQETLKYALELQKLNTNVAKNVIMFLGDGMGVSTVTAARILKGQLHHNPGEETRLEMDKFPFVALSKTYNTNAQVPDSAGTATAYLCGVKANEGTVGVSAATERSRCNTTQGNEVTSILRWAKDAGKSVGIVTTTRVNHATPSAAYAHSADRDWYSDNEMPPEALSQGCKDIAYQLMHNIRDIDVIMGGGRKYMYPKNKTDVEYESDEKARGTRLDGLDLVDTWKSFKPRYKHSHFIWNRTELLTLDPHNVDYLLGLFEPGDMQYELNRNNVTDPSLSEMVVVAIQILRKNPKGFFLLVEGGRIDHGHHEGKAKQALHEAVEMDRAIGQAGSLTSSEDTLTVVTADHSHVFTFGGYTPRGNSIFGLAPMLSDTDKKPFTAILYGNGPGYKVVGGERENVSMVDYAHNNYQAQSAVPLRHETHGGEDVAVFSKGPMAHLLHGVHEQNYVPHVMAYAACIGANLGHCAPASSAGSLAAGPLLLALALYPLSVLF

SMILES	activation factor
Cc1oc(CC(C)C)c(CN2CCCC2)c1C(=O)O	0.9 (inactive)
Cc1nn(-c2ccccc2)c2sc(C(=O)N(Cc3ccco3)C(C)C(=O)NC(C)(C)C)cc12 (centres undefined)	0.9 (inactive)
CCOC(=O)CSc1nc2c(c(=O)n(Cc3ccccc3Cl)c(=O)n2C)n1C	0.9 (inactive)
N#CC1=C(N)OC2=C(C(=O)CCC2)C1C1CC=CCC1 (centres undefined)	0.9 (inactive)
CC1Cc2nc(SCC(=O)Nc3ccccc3F)n(C)c(=O)c2S1 (centres undefined)	1 (inactive)
CCOC(=O)C1C(=O)OC2(CCCC2)C1C(=O)OCC (centres undefined)	0.9 (inactive)
O=C(Cc1c(F)cccc1Cl)N1CCN(C(=O)c2ccco2)CC1	0.8 (inactive)
CN1CCN(CC(O)COCc2ccc3c(c2)OCO3)CC1 (centres undefined)	1 (inactive)
Cc1cc(C)nc(N2C(=O)CC(Cc3ccccc3)C2=O)n1 (centres undefined)	0.9 (inactive)
Cc1ccc2c(C(=O)CN3CCCC3)c(C)[nH]c2c1	0.9 (inactive)
CCCNC(=O)C1CC(=O)N(c2ccc(OCC(=O)Nc3cccc(C)c3C)cc2)C1 (centres undefined)	1 (inactive)
CCn1cc(C(=O)N2CCN(Cc3ccc4c(c3)OCO4)CC2)c2cc(OC)c(OC)cc2c1=O	0.9 (inactive)
COc1cc(C(O)c2nc3ccccc3n2C)cc(OC)c1OC (centres undefined)	0.9 (inactive)
CN(C)/C=C1/C(=O)Nc2ccccc21	0.9 (inactive)
OCCCN1c2ccccc2Nc2nnc(-c3ccccc3)cc21	4.3 (active)
COc1ccc2nc(NC3=NCN(CC4CCCO4)CN3)nc(C)c2c1 (centres undefined)	0.9 (inactive)
CCOC(=O)n1c(SCC(=O)N(CC)CC)nc2ccccc21	0.9 (inactive)
Cc1ccc(S(=O)(=O)NCCN2CCOCC2)cc1C	1 (inactive)
CCOC(=O)c1sc(NC(=O)c2cc(S(=O)(=O)N3CCOCC3)ccc2C)nc1C	0.9 (inactive)
O=C(Cn1[nH]c(=O)c2ccccc2c1=O)Nc1cccc(-c2nnc3n2CCCCC3)c1	0.9 (inactive)
COc1ccc(-n2c(SCC(=O)Nc3ccc4c(c3)OCO4)nnc2C(C)N2CCCCC2)cc1 (centres undefined)	1 (inactive)
CC(C)(CNCC(O)c1ccccc1)N1CCOCC1 (centres undefined)	0.9 (inactive)
CCc1nc(C)cn1S(=O)(=O)c1cc(OC)c(C)cc1C	0.9 (inactive)
CCCCn1nc(C(=O)N2CCc3ccccc32)c2ccccc2c1=O	0.9 (inactive)
Cc1cc(C(=O)N2CCN(c3ccccn3)CC2)c(C)o1	0.9 (inactive)

SMILES	activation factor
CC1CN(C(=O)c2ccc3c(c2)OCO3)OC(c2ccccc2)O1 (centres undefined)	1 (inactive)
Cc1cc(N2C(=O)C(=O)/C(=C(/O)c3ccccc3)C2c2cccc(Br)c2)no1 (centres undefined)	1 (inactive)
CC1(C)CC(=O)C=C(NC2CC(C)(C)NC(C)(C)C2)C1	0.9 (inactive)
CCCCNC(=O)CSc1nnc(-c2ccco2)n1C	1 (inactive)
Cc1ccc(S(=O)(=O)NCC(=O)OCC(=O)N2CCc3ccccc32)cc1	0.8 (inactive)
Cc1ccc(C)n1C(Cc1ccccc1)C(=O)O (centres undefined)	0.8 (inactive)
CCOc1cc(S(=O)(=O)NC2CC(C)(C)NC(C)(C)C2)ccc1F	0.9 (inactive)
CC(C)c1cc(C(=O)O)on1	1 (inactive)
Cc1ccnc(N2CCCC(C(=O)Nc3cc(F)ccc3C)C2)n1 (centres undefined)	0.9 (inactive)
Cc1cc(Nc2ccccc2)n(CCC#N)n1	1 (inactive)
CN(C)Cc1c(O)ccc2occ(C(O)c3ccccc3)c12 (centres undefined)	0.9 (inactive)
CCCCOc1ccc(C(=O)NCc2ccco2)cc1	0.9 (inactive)
Cc1cc(C)cc(N(CC(=O)Nc2c(C)n(C)n(-c3ccccc3)c2=O)S(C)(=O)=O)c1	0.9 (inactive)
COc1ccc2occ(C(=O)c3ccc(N=C(C)N(C)C)cc3)c2c1	0.9 (inactive)
CCn1c(=N)n(CC(=O)c2cccc(OC)c2)c2ccccc21	1 (inactive)
O=C(CCCOc1ccccc1)Nc1cccc(C(=O)O)c1	1 (inactive)
Cc1ccc(S(=O)(=O)c2c(N)n(C)c3nc4ccccc4nc23)cc1	0.9 (inactive)
Clc1ccc(C2CC(c3cccs3)n3ncnc3N2)cc1Cl (centres undefined)	1 (inactive)
CCC1=[N+]([O-])C(C)(/C(C)=N\O)N(O)C1(C)C (centres undefined)	1 (inactive)
O=C(COc1ccc2c3c(c(=O)oc2c1)CCC3)NC1CCCCC1	1 (inactive)
CCOc1cc(/C=N/O)cc(Br)c1OC	0.9 (inactive)
CC(C)OCCCNc1nc2c(c(=O)n(Cc3ccccc3F)c(=O)n2C)n1C	0.9 (inactive)
COc1cccc(N(C(=O)c2ccn[nH]2)C2(C(=O)Nc3c(C)cccc3C)CCCCC2)c1	2.8 (active)
CSCCC1NC2(C(=O)Nc3ccc(Cl)cc32)[C@@H]2C(=O)N(C3CCCC3)C(=O)[C@H]12 (some centres undefined)	0.9 (inactive)
Cc1ccccc1CSc1nnc(-c2cccnc2)n1N	0.9 (inactive)

SMILES	activation factor
Cc1ccc(S(=O)(=O)N2CCC(C(=O)OCC(=O)N3CC(=O)Nc4ccccc43)CC2)cc1	0.9 (inactive)
CCOc1ccc(C(=O)NC2CCN(S(=O)(=O)CC)CC2)cc1	0.9 (inactive)
COc1ccc(S(=O)(=O)N2CCCC(C(=O)N3CCN(C)CC3)C2)cc1C (centres undefined)	1 (inactive)
CCn1c(SCC(=O)Nc2cc(C)c(Cl)cc2OC)nnc1-c1ccco1	1 (inactive)
CCc1nc2oc3ccccc3c(=O)c2c(=O)n1Cc1ccc(OC)cc1	0.9 (inactive)
O=C1C(C=NCC2CCCO2)=C(O)c2ccccc21 (centres undefined)	1 (inactive)
CCCn1c(SCC(N)=O)nnc1C(C)C	0.9 (inactive)
CC(=O)N1CCN(CCN=CC2=C(O)CC(C)(C)CC2=O)CC1	0.9 (inactive)
CC1(C)CC(=O)C2=C(C1)NCN(CCCN1CCOCC1)C2	0.9 (inactive)
O=C(CN1CCN(c2ccc(F)cc2)CC1)Nc1cccc(C(F)(F)F)c1	0.9 (inactive)
CCOC(=O)N1CCN(C(=O)c2ccc3nc4cc(Cl)ccc4c(=O)n3c2)CC1	0.9 (inactive)
CC1(C)Cc2c(sc3nc4n(c(=N)c23)CCCCC4)CO1	0.4 (inactive)
O=S(=O)(O)c1nc2ccccc2n1Cc1ccc(Cl)cc1Cl	0.9 (inactive)
CC(=O)N1CCc2cc(S(=O)(=O)Nc3ccccc3N3CCN(C)CC3)ccc21	1 (inactive)
Cc1ncn(C23CC4CC(CC(O)(C4)C2)C3)n1	1 (inactive)
CCn1c(=O)cc(O)c2ccccc21	1 (inactive)
Nc1nnc(C2CCCC2)s1	0.9 (inactive)
CCN(CC)c1ccc2cc(C(=O)O)c(=O)oc2c1	1 (inactive)
Cc1cc(=O)n2c3c(cccc13)CCC2	0.9 (inactive)
Cc1ccc(O)c(NC(=O)COc2cc(C)ccc2C)c1	0.9 (inactive)
CCc1cccc(C)c1NC(=O)CSc1nnc(-c2ccco2)n1N	1.1 (inactive)
O=C(c1cccs1)N1CCN(Cc2ccc3c(c2)OCO3)CC1	1 (inactive)
O=C(NC1CCCCC1)c1ccc2c(=O)n(CC3CCCO3)c(=O)[nH]c2c1 (centres undefined)	1 (inactive)
COC(=O)c1cc(NC2c3ccccc3C(=O)N2c2ccc(Cl)cn2)cc(C(=O)OC)c1 (centres undefined)	0.9 (inactive)
O=C(Nc1c(C(=O)N2CCCCC2)cnn1-c1ccccc1)c1ccco1	1 (inactive)

SMILES	activation factor
CC(=O)Nc1cccc2c1[n+]([O-])c(C)c(C)[n+]2[O-]	1 (inactive)
CCOC(=O)c1c(C2CC2)csc1NC(=O)CSCc1c(C)noc1C	0.9 (inactive)
COc1ccc(S(=O)(=O)N2CCN(c3ncnc4c(-c5ccccc5)nsc34)CC2)cc1	0.9 (inactive)
Cc1coc2c(O)cc3c(c12)OC1(N2CCCCC2)C(=O)NCCCC31 (centres undefined)	0.9 (inactive)
Cc1c(-c2nn(C)c(=O)c3ccccc23)oc2ccc(F)cc2c1=O	1 (inactive)
COc1ccc(C(=O)N(CCN2CCOCC2)CC(=O)NC2CCCC2)cc1OC	0.9 (inactive)
O=C(OC(C(=O)NC1CCCC1)c1ccc(F)cc1)c1ccno1 (centres undefined)	0.9 (inactive)
COc1ccc(CCn2nnnc2C(c2ccccc2)N2CCN(C)CC2)cc1OC (centres undefined)	1 (inactive)
CC1CCN(c2nc3c(c(=O)[nH]c(=O)n3C)n2CCCc2ccccc2)CC1	1 (inactive)
Fc1cc(F)c2nc(N3CCOCC3)sc2c1	0.9 (inactive)
COc1ccc(C(=O)CSc2nccc(=O)[nH]2)cc1	1 (inactive)
COc1ccccc1N1CCN(Cc2ccc(OC)c3ccccc23)CC1	0.9 (inactive)
O=C(O)c1ccc(COc2c(F)c(F)cc(F)c2F)o1	0.8 (inactive)
O=C(O)c1cc(S(=O)(=O)N2CCCCCC2)c(Cl)cc1Cl	1 (inactive)
CCC(c1nnnn1Cc1ccco1)N(CCc1ccccc1)Cc1cc2cccc(C)c2[nH]c1=O (centres undefined)	0.9 (inactive)
CC(=O)N=c1ncn(CC(COC(C)=O)OC(C)=O)c2nc[nH]c12 (centres undefined)	0.9 (inactive)
Cc1cccc(N)c1SC1CCCCC1O (centres undefined)	0.9 (inactive)
Cc1cc2cc(CNC(=O)c3ccc(S(=O)(=O)N4CCOCC4)cc3)ccc2[nH]1	1 (inactive)
CC(=O)OC(C(=O)NCCc1ccccc1)c1cccnc1 (centres undefined)	1 (inactive)
CCOc1ccc(N(CC(=O)OC)S(=O)(=O)c2c(C)noc2C)cc1	0.9 (inactive)
O=C(O)CC(c1ccccc1)n1cnnn1 (centres undefined)	1 (inactive)
COC(=O)[C@H](Cc1ccccc1)NC(=O)Nc1ccc(S(N)(=O)=O)cc1	0.9 (inactive)
CCOC(=O)c1c(N)c(C#N)nn1-c1ccccc1C(=O)OC	0.8 (inactive)
CCOC(=O)CNC(=O)c1nn(-c2cccc(OC)c2)c(=O)c2ccccc12	0.9 (inactive)
